gsp ag: agonists of gsp mutant (McCune-Albright syndrome) | gsp mutant cells, cAMP HTRF, 30 min | Potency, µM (series often up to 76.9 µM), hits mostly activators | 340,000 compounds, 0.13% hits; active = well fitted activation curve with a large enough effect; inconclusive = small, poorly fitted or top-dose-only effect, or another doubt; inactive = no such curve, though single readings can be large or run the other way; cell line not stated here;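 note: phosphodiesterase inhibitor Ro 20-1724 added with compounds to block cAMP breakdown; nearly all actives have a fitted effect of over 60% in size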
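Cells stably selected in G418 were plated at 2000/well, grown 16-24 hr, then given compounds in DMSO with the PDE inhibitor […] (300 uM solution added) for 30 min at 37C; cAMP was read by HTRF.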
RXFP1 ag: RXFP1 (human) receptor agonism. Potency, µM (top dose mostly 57.5 µM), hits mostly activators. Q9HBX9. 370,000 compounds, 0.3% hits. HEK293T-RXFP1 cAMP TR-FRET, 30 min; response scale: percent of porcine relaxin response, buffer zero; active = well fitted activation curve with a large enough effect; inconclusive = small, poorly fitted or top-dose-only effect; note: nearly all actives have a fitted effect of over 60% in size
Target sequence (Q9HBX9 whole entry, looked up): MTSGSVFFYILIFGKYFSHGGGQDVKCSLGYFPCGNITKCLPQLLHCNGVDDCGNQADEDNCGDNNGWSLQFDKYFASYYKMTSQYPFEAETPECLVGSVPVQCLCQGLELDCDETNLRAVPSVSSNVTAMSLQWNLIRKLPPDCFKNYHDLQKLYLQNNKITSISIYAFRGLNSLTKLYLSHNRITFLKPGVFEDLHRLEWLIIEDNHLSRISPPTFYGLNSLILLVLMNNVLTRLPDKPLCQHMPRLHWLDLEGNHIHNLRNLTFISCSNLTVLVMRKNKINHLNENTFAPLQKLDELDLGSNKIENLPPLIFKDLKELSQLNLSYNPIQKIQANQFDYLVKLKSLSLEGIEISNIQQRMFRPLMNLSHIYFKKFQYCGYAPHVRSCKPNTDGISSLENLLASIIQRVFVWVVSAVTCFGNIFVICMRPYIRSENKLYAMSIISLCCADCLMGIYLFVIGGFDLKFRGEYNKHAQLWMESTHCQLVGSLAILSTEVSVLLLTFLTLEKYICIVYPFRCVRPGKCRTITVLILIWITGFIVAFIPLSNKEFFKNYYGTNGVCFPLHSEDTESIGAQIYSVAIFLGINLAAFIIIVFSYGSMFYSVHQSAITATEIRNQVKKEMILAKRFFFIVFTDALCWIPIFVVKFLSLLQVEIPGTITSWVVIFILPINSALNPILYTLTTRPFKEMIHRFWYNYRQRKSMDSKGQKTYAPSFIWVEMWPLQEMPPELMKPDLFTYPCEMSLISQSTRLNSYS
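Agonist response is measured as cAMP accumulation in an RXFP1-transfected HEK293T line under PDE4 inhibition. Values are scaled between buffer-only and 29 nM porcine relaxin, and EC50s come from standard Hill equation fits.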
RXFP1 antagonist: blocks the human relaxin receptor RXFP1; 350,000 compounds, 0.59% hits; Q9HBX9; HEK293-RXFP1, relaxin-stimulated cAMP HTRF, 30 min; hits give low values; activity change, negative = inhibition, % at 57.5 µM; AID 1259400;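 active = activity change of -60% or lower, but not beyond a set lower limit; inconclusive = change between -60% and -40%, or beyond the set limit; inactive = change above -40%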
FBPA coupling cs: inhibits coupling enzyme system, counter-screen for aldolase hits | coupling enzyme system counterscreen, AmpLite Red fluorescence | AID 2472 | 290,000 compounds, 0.67% hits | activity change, negative = inhibition, % at 58.2 µM, hits read low; in the data active = activity change below about -30%
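Fluorescence at 525 nm excitation and 598 nm emission measured inhibition of the coupled detection system without aldolase. Compounds (at 57.5 uM final) were preincubated 10 min at room temperature with coupling enzyme reagent before a 20 min substrate/AmpLite Red step.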
gsp antagonist: antagonizes gsp, the McCune-Albright syndrome mutation. AID 624288. 340,000 compounds, 0.4% hits. gsp-mutant cells, cAMP HTRF, 30 min. Potency, µM (titrated, usually from 76.9 µM), usual class: inhibitors; calls by dose curve; cell line not stated here;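 note: intracellular cAMP measured with PDE inhibitor Ro 20-1724 present during compound exposure; nearly all actives have a fitted effect of over 65% in size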
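HTRF cAMP read-out (cAMP-d2 plus anti-cAMP antibody-K in lysis buffer, 30 min RT). Before lysis, cells are exposed to compounds with […] for 30 min at 37C in DPBS containing Ca/Mg, BSA and Tween 20.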
Giardia killer: Giardia lamblia killing; Giardia lamblia trophozoite viability; AID 540267; activity change, % at 7.66 µM, hits read low; 340,000 compounds, 0.15% hits; in the data active = activity change below about -80%; inconclusive = between about -30% and that limit;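 note: parasites exposed to compound for two days anaerobically before the ATP read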
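Luminescent ATP signal served as the viability read-out, measured 15-30 min after adding ATP detection reagent to trophozoites that had been incubated with compounds for 48 hrs at 37 deg C anaerobically at 100 cells/well.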
Of the large screens only hits and unclear results are named; the others gave an inactive call. An excerpt weighted towards active compounds, which were near 1.6% of everything screened.

Cc1c(N)cccc1C(F)(F)F	none (no result: gsp ag, RXFP1 ag, FBPA coupling cs, gsp antagonist, Giardia killer)
CC(=O)c1c(C)nc2ccccc2c1N	none
CSCCC(NS(=O)(=O)c1ccc2c(c1)c(=O)n(C)c(=O)n2C)C(=O)NC1CCN(Cc2ccccc2)CC1 (stereo not given)	RXFP1 ag 17.8µM
CCCc1nn2c(=O)cc(CSCC(=O)Nc3ccc(F)cc3)nc2s1	none
CC(=O)n1cc([C@H]2C=C(C(=O)N3CCN(Cc4ccccc4)CC3)O[C@@H](OCCCCO)C2)c2ccccc21	gsp antagonist 35.5µM (no result: gsp ag, RXFP1 antagonist)
COc1ccccc1NC(=O)c1c(N=Cc2c(O)ccc3ccccc23)cnn1C	FBPA coupling cs -40.3
CC1CCCN(C(=O)Cn2nnc(-c3ccc([N+](=O)[O-])cc3)n2)C1 (stereo not given)	none (no result: gsp ag, RXFP1 antagonist, gsp antagonist, Giardia killer)
CN(C)c1ccc(/C=[N+](\[O-])C2N(c3ccccc3)C(=S)SC2(C)C)cc1 (stereo not given)	none
Cc1ccc(Oc2ncccc2N)c2c1CCC2	none
CC(C)OCCCn1c(SCC(=O)Nc2ccccc2C(F)(F)F)nc2nccnc2c1=O	gsp ag 40µM, RXFP1 ag inconclusive (no result: FBPA coupling cs)
Cc1cn([C@@H]2O[C@H](CO)[C@@H](O)[C@H]2F)c(=O)[nH]c1=O	none (no result: gsp ag, RXFP1 ag, FBPA coupling cs, gsp antagonist, Giardia killer)
CCN(CC(=O)Nc1c(F)cccc1F)C(=O)CCCN1C(=O)c2cccc3cccc(c23)C1=O	gsp ag 12.6µM (no result: RXFP1 ag, FBPA coupling cs, gsp antagonist, Giardia killer)
CC1=NNC(=O)/C1=C\c1cn(-c2ccccc2)nc1-c1ccccc1	RXFP1 antagonist -73
CCOc1ccccc1NC(=O)C(=O)N/N=C/c1ccc([N+](=O)[O-])cc1	none
O=c1n(-c2ccccc2)c(=O)n2n1CC[C@H]1/C(=N\OCc3ccccc3)[C@H]3O[C@@H]3[C@@H](O)[C@@H]12	none (no result: gsp ag, RXFP1 ag, RXFP1 antagonist, gsp antagonist, Giardia killer)
CCc1ccc(CNC(=O)C2CCN(C(=O)N3CC(CC)Oc4ccc(C)cc43)CC2)cc1 (stereo not given)	RXFP1 antagonist -68 (no result: gsp ag, FBPA coupling cs, gsp antagonist, Giardia killer)
OC[C@@H](O)[C@H](O)[C@H](O)[C@@H](O)CO	none (no result: gsp ag, RXFP1 ag, FBPA coupling cs, gsp antagonist, Giardia killer)
O=C(Nc1ccc(Cc2ccncc2)cc1)c1ccc(Cl)c([N+](=O)[O-])c1	FBPA coupling cs -36, gsp antagonist inconclusive
Cc1ccc(C(=O)c2c3ccc(C(F)(F)F)cc3[n+]([O-])n2CCCN)cc1	Giardia killer -90 (no result: RXFP1 antagonist, FBPA coupling cs)
O=C1C(NS(=O)(=O)c2ccc(Br)cc2)=C(N2CCCCC2)C(=O)c2ccccc21	none
O=C1c2ccccc2C(=O)c2c1cccc2-n1nnc2ccccc21	none
O=C(CC1C(=O)N(c2ccccc2)C(=S)N1c1ccccc1)c1ccc(Br)cc1 (stereo not given)	RXFP1 antagonist -73
COc1ccc(CNC(=O)CN2C(=O)NC(Cc3ccccc3)(c3ccccc3)C2=O)cc1OC (stereo not given)	none (no result: FBPA coupling cs)
CCN(C(=O)Cc1c(C(=O)O)[nH]c2ccccc12)c1ccc(OC)cc1	none
CC1=C(C(N)=O)C(c2cccc(C)c2)n2nc(-c3ccc(Cl)cc3)nc2N1 (stereo not given)	RXFP1 antagonist -62 (no result: gsp ag, FBPA coupling cs, gsp antagonist, Giardia killer)
O=C(Nc1ccccc1Cl)c1ccc2c(=O)n3c(nc2c1)CCC3	none (no result: FBPA coupling cs)
COC(=O)C(Cc1csc2ccc(Cl)cc12)NC(=O)c1ccc(Cl)cc1 (stereo not given)	RXFP1 antagonist -68
CN(CC(=O)NC1CCN(Cc2ccccc2)CC1)S(=O)(=O)c1ccc2c(c1)c(=O)n(C)c(=O)n2C	gsp ag inconclusive
O=C(Nc1ccc2oc(-c3ccncc3)nc2c1)c1c(F)c(F)c(F)c(F)c1F	none
O=C(c1ccc2c(=O)n(CC3CCCO3)c(=S)[nH]c2c1)N1CCN(C(=O)c2ccco2)CC1 (stereo not given)	none (no result: gsp ag, RXFP1 ag, RXFP1 antagonist, FBPA coupling cs, gsp antagonist)
COc1ccc2c(c1)CC(N1CCN(C)CC1)c1cc(OC)ccc1S2 (stereo not given)	RXFP1 antagonist -115 (no result: RXFP1 ag, FBPA coupling cs)
CSc1ccc(CN2CCN(C(=O)CC(C)C)CC2)cc1	RXFP1 antagonist -63
Cc1ccc(-c2ccc(/C=N/O)o2)cc1[N+](=O)[O-]	none
CCNC(=S)N1CCN(c2nc(CC)nc3sc4c(c23)CCCC4)CC1	gsp antagonist 25µM
COc1ccc(S(=O)(=O)N2CCN(c3ccc(F)cc3)CC2)cc1C(=O)N1CCOCC1	none (no result: gsp antagonist)
O=C(CC1C(=O)N(c2ccccc2)C(=S)N1c1ccccc1)c1ccccc1 (stereo not given)	none
CSc1ccccc1NC(=O)C(=O)c1c[nH]c2ccccc12	RXFP1 antagonist -60
CC(C)C(=O)OCc1cccc(OC(=O)[C@@H]2N3C(=O)[C@@H](NC(=O)Cc4ccccc4)[C@H]3SC2(C)C)c1	none (no result: gsp ag, RXFP1 ag, FBPA coupling cs, gsp antagonist, Giardia killer)
CC1=C(CC(=O)c2ccc(Cl)cc2)C(=O)c2ccccc2C1=O	FBPA coupling cs -40
CCOc1ccc(OCCC(=O)N(CC(C)C)c2c(N)n(Cc3ccccc3)c(=O)[nH]c2=O)cc1	none (no result: RXFP1 ag, FBPA coupling cs)
CCn1c(CNc2cccc(C(F)(F)F)c2)n[nH]c1=S	RXFP1 antagonist -110.3
COc1ccc(OC)c(Nc2nc(-c3sc(N)nc3C)cs2)c1	FBPA coupling cs -30.9
COc1ccc(NC(=O)c2ccco2)cc1NC(=O)COc1ccccc1Cl	none (no result: gsp ag, FBPA coupling cs, gsp antagonist, Giardia killer)
COc1cc(C2C3=C(COC3=O)OC(C)(C)Oc3cc4c(cc32)OCO4)cc(OC)c1OC (stereo not given)	none (no result: RXFP1 ag, FBPA coupling cs)
